HCT116 bCat-KO: primary screen for growth suppressors in beta-catenin knockout HCT116 cells (colon tumor, human). HCT116 beta-catenin knockout viability, CellTiter-Glo, 60 h; hits give low values. viability, % at 10 µM. 140,000 tested, 1.5% active;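 active means viability at or under a set limit, the compound median less 4 SD, cut at about 6% in these data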
Lmaj promast: Leishmania major promastigote growth inhibition, primary screen | Leishmania major promastigotes, resazurin fluorescence viability | inhibition, % at 10 µM | 200,000 tested, 9% active; in the data active means inhibition above about 50%;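 further: promastigotes grown with compound for 44 hours at 28 °C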
PTEN del growth: growth suppression of PTEN-null HCT116, primary screen, cell-based, CellTiter-Glo | HCT116 PTEN-null viability, 60 h; hits give low values | viability, % at 10 µM | 140,000 tested, 1.2% active;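 active means viability at or below a set limit, 4 SD under the median of all tested compounds, cut at about 3.7% in these data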;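 further: PTEN knockout HCT116 line with beta catenin targeted HCT116 as companion control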
p97 inhibitor: inhibitors of human p97 ATPase, primary screen, biochemical; AID 1481, 2009; Transitional endoplasmic reticulum ATPase (Homo sapiens), P55072; 220,000 tested, 0.42% active; inhibition, % at 8 µM; recombinant p97 ATPase, Kinase-Glo ATP luminescence, 3 h; in the data active means inhibition above about 15%
ROMK mod: ROMK potassium channel modulators, primary screen, cell-based, thallium flux, MLSMR library; AID 1918, 2009; B-score at 10 µM; ATP-sensitive inward rectifier potassium channel 1 (Homo sapiens), P48048; 130,000 tested, 2% active; Tet-inducible ROMK, thallium flux fluorescence; actives lie on both sides;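 active means signal ratio slope over the read window, or its plate-corrected B-score, at least 3 SD from the plate mean, either direction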;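 further: B-score of the F/F0 ratio slope over 7 to 12 s after thallium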
Target sequence (P48048 whole entry, looked up): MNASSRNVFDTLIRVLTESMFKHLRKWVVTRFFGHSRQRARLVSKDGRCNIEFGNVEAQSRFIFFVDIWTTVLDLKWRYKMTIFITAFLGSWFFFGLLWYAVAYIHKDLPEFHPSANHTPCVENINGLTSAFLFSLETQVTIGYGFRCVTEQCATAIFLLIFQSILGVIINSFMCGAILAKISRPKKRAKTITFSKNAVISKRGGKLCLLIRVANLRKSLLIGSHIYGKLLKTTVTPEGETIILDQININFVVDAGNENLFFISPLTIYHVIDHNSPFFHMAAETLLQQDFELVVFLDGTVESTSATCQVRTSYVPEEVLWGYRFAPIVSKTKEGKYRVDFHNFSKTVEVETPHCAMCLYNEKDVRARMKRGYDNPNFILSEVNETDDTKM
INS promoter inh: inhibitors of insulin promoter-driven GFP, primary screen, imaging, TRM-6 cells (human fetal islet line), eGFP reporter, cell count. reporter expression induced with tamoxifen. inhibition, % at 2 µM. 130,000 tested, 0.9% active. AID 1273, 2008;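 active means inhibition above the mean plus 3 SD, with well images judged a real hit on visual review, cut at about 60% in these data, passing the limit was not always enough; inconclusive means inhibition over the cutoff but images rejected on review; inactive means inhibition not above the cutoff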
ROMK retest: ROMK channel modulator hit retest, confirmation, cell-based, thallium flux, duplicate, resupplied hits. shares compounds with ROMK mod. fluorescence ratio; hits give low values. normalized thallium flux (F/F0 slope) at 10 µM. 3,000 tested, 54% active. AID 1917, 2009;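 active means Flux at 10 µM at least 3 SD below or above vehicle control mean in one or both replicates; inconclusive means no clear call, values can overlap the other calls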
Numbers stand for hits; – = inactive; ? = inconclusive; · = no result shown. Hits are enriched below; roughly 10% of the tested compounds scored in any of these assays.

SMILES	HCT116 bCat-KO	Lmaj promast	PTEN del growth	p97 inhibitor	ROMK mod	INS promoter inh	ROMK retest
CCc1ccc(/C=C2\Oc3c(ccc(O)c3CN3CCN(C)CC3)C2=O)cc1	·	·	·	–	-8.1	·	0.046
Cc1ccc(-c2nnc(SCC(=O)N3CC(C)CC(C)C3)o2)cc1C (centres undefined)	–	–	–	–	·	–	·
Cc1cccnc1NC(=S)Nc1ccc(Br)cc1Cl	·	–	·	–	–	·	·
Cc1ccc(/C=N/NC(=O)CNC(=O)c2cccc([N+](=O)[O-])c2C)o1	·	–	·	–	–	·	·
CCN(CC)C(=O)CC(c1ccccc1)c1ccco1 (centres undefined)	–	–	–	–	·	–	–
CC12COC3(C(N)=O)CC1CCC32C (centres undefined)	–	–	–	–	·	·	·
Cc1ccc2c(c1)nnn2C1CCN(CC(=O)Nc2ccccc2N2CCOCC2)CC1	–	58.9	–	–	-4.24	–	0.0554
COc1ccc(C(CNC(=O)c2ccccc2SC)N(C)C)cc1 (centres undefined)	·	–	·	–	–	·	·
CNC(=O)CCCc1nc(-c2ccccc2Cl)no1	–	–	–	–	3.05	–	–
O=C(c1ccncc1)c1ccc(N2CCN(C3CC(=O)N(Cc4ccccc4)C3=O)CC2)cc1 (centres undefined)	–	97.7	–	–	-4.04	–	?
COC(=O)c1ccccc1NC(=O)CC#N	–	–	–	–	·	–	–
CC(=O)NC12CC3CC(C1)CC(C(=O)OCC(=O)Nc1ncc(Cl)cc1Cl)(C3)C2	–	–	–	–	-4.02	–	–
CC(=O)c1c(C)n(-c2ccccc2)c2ccc(OCC(O)CN3CCOCC3)cc12 (centres undefined)	–	–	–	–	–	–	·
CCOC(=O)c1c(/N=C/c2ccc(C)cc2O)sc2c1CCC2	–	–	–	–	-2.44	·	0.0389
CCCCN(C(=O)c1cccc2c(=O)c(C)c(-c3ccccc3)oc12)c1ccccc1	–	72.9	–	–	-3.7	–	0.0628
CCOC(=O)N/N=C/c1ccccc1F	–	–	–	–	-14	·	–
CN(CCCC(=O)Nc1ccncc1)S(=O)(=O)c1ccc(Cl)cc1	–	85.6	–	–	-3.35	–	0.0646
Cc1cc2c(cc1S(=O)(=O)Nc1cccc(F)c1C)NC(=O)CO2	·	–	·	–	–	·	·
CCN(CC(=O)NC(C)C)C(=O)Cc1ccc(C)c(C)c1	·	–	·	–	–	·	·
COCCn1c(=NC(=O)CSCC(=O)Nc2cc(C)on2)sc2cc(C(=O)OC)ccc21	–	–	0.5	–	–	–	–
COc1ccc2cc(C(=O)N/N=C/c3sc4ccccc4c3O)ccc2c1	3.1	–	–	–	-2.8	–	0.048
CCCCCc1ccc(-c2ccc(=O)[nH]n2)cc1	–	–	–	–	–	·	–
CN(C)CCCNCCCCNC(=O)/C=N/O	–	–	–	–	–	·	·
CC(C)C(c1nnnn1Cc1ccc(F)cc1)N1CCN(Cc2ccc3c(c2)OCO3)CC1 (centres undefined)	–	67.8	–	–	-2.34	–	0.0544
CC1(C)Cc2c(sc3nc(SCC(=O)NCc4ccco4)n(-c4ccccc4)c(=O)c23)CS1	–	52.8	–	–	–	–	0.0554
SMILES	HCT116 bCat-KO	Lmaj promast	PTEN del growth	p97 inhibitor	ROMK mod	INS promoter inh	ROMK retest
Cc1ccc(C(NC(=O)C(C)C)c2cc([N+](=O)[O-])c3cccnc3c2O)cc1 (centres undefined)	–	–	–	–	3.28	–	–
CCN1CCN(c2nc(-c3ccccn3)nc3ccccc23)CC1	–	–	–	–	·	–	·
O=C(O)c1ccc(-c2nc(-c3cccc(C(F)(F)F)c3)cs2)cc1	·	–	·	–	3.15	·	–
Cc1ccc(N(CC(=O)NN=C2CCN(C)CC2)S(=O)(=O)c2ccc(C)cc2)cc1	·	–	·	–	–	–	·
CCOc1cc(C)c(S(=O)(=O)NC2CC(C)(C)NC(C)(C)C2)cc1C	·	–	·	–	-3.55	–	0.066
COCCCNC(=O)C1CCC(CNS(=O)(=O)c2ccc(Cl)cc2)CC1 (centres undefined)	·	–	·	–	·	–	–
COc1ccc(Cl)cc1C(=O)NNC(=O)CSc1nnnn1C	·	–	·	–	–	–	·
Cc1ccc2cc(C#N)c(NCCNC(=S)NCCCN(C)C)nc2c1C	·	100.5	·	–	-3.13	–	0.0572
CC(=O)c1sccc1NC(=O)CC(C)(C)CC(=O)O	·	·	·	–	–	·	·
O=C(CC12CC3CC(CC(C3)C1)C2)NCC(=O)N1CCc2ccccc2C1	–	–	–	–	–	–	·
CCOC(=O)C1CSC(CC(=O)Nc2ccc(OC(F)(F)F)cc2)C(=O)N1 (centres undefined)	·	·	·	–	·	·	·
COc1cc2c(cc1OC)CN(CCC(=O)c1ccc(Br)cc1)CC2	·	60.9	·	–	-4.04	–	?
COc1ccc2c(c1)nc(N)n2Cc1ccccc1	–	63.6	–	–	-3.04	·	0.0528
O=C(OCC(=O)c1c[nH]c2ccccc12)c1ccco1	–	–	–	–	·	–	·
CC(C)NC(=O)C1CCN(C2CCN(C(=O)C3=CCCC3)CC2)CC1	·	–	·	–	–	·	·
Cc1cn2c(N)c(C=C3C=C(Cl)C(=O)C(Cl)=C3)c(=O)nc2s1	·	–	·	–	-6.15	–	0.025
COc1ccc(N/C(C)=C/C(=S)Nc2ccccc2)cc1	–	–	–	–	·	·	·
N#CC1=C(N)SC(N)=C(C#N)C1c1ccc(C(F)(F)F)cc1	–	–	–	–	-3.55	–	0.0454
CN(C)CCCN(C(=O)c1ccco1)c1nc2ccc(Cl)cc2s1	·	–	·	–	-4.09	–	?
CC(C)C(c1nnnn1Cc1ccc(F)cc1)N1CCN(C2CCCCC2)CC1 (centres undefined)	–	–	–	–	-4.95	–	0.0607
C=CCNC(=O)c1ccc(Cn2cc(C(F)(F)F)ccc2=O)cc1	·	–	·	–	–	·	·
CC(=O)Nc1ccc(/C(C)=N/NC(=O)c2ccccc2Cl)cc1	–	–	–	–	–	–	·
O=C(C1CC(Cl)CN1S(=O)(=O)c1ccc(Cl)cc1)N1CCOCC1 (centres undefined)	·	–	·	–	-2.03	·	–
CCC(C)(C)NC(=O)CN(C(=O)CNS(=O)(=O)c1ccc(C)cc1)c1ccc2c(c1)OCCO2	–	–	–	–	·	·	·
COC(=O)c1cn(-c2ccccc2)nc1-c1ccncc1	–	–	–	–	·	–	·
COc1cc(/C=C2\SC(=S)N(NS(=O)(=O)c3ccccc3)C2=O)ccc1O	·	·	·	–	·	·	0.041
CC(=O)c1cc(C#N)c(SCc2ccccc2)nc1C	–	–	–	–	–	–	·
N#CC1=C(N)C(C#N)(C#N)C(c2ccc[nH]2)C2CCCC=C12 (centres undefined)	–	–	–	–	-6.47	–	0.0534
Fc1ccccc1OCC1CCCN(Cc2nc(CC3CC3)no2)C1 (centres undefined)	·	–	·	–	–	·	·
